Reference: PubChem BioAssay AID1159580 (chemical genetic matrix, 2015)
Where “and” joins values, the source holds several entries; their conditions need not be identical. Equal values may be shown once. The whole screen tested about 5,500 compounds, of which about 2,000 (36%) were called active. About 18% were inconclusive and are not listed. No stated cut-off is given here; in the data, active means normalized growth mostly below about 0.91 (no sharp cut-off); inconclusive means no clear call, values can overlap the other calls; inactive means mostly above about 0.92. Some of the results follow.

Assay: chemical genetic growth profiling, strain panel (AID 1159580);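 further: tested at 20 µM; growth read once vehicle control cultures reached saturation at 30 °C; 1 = growth at the plate median or of vehicle wells; lower values mean less growth of the strain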
Conditions: S. cerevisiae deletion strains, growth OD

Measured: normalized growth

O=C(C1CCCCC1)N1CC(=O)N2CCc3ccccc3C2C1 (stereo not drawn)
inactive: locus YAL021C, strain ccr4, hits give low values 0.999 | locus YAL026C, strain drs2, hits give low values 1 | locus YAL030W, strain snc1, hits give low values 1.01 | locus YAL040C, strain CLN3, hits give low values 1.05 | locus YBL061C, strain skt5, hits give low values 1.01 | locus YBR009C, strain hhf1, hits give low values 1.01 | locus YBR021W, strain FUR4, hits give low values 0.993 | locus YBR023C, strain chs3, hits give low values 1.02 | locus YBR171W, strain sec66, hits give low values 1.01 | locus YBR229C, strain ROT2, hits give low values 1 | locus YBR231C, strain swc5, hits give low values 0.983 | locus YBR279W, strain paf1, hits give low values 1.01 | locus YCL011C, strain gbp2, hits give low values 1.03 | locus YCL016C, strain dcc1, hits give low values 1.04 | locus YCL029C, strain bik1, hits give low values 1.01 | locus YCL061C, strain MRC1 (second series), hits give low values 1 | locus YCL061C, strain MRC1, hits give low values 1.01 | locus YCL069W, strain vba3, hits give low values 1.01 | locus YCR088W, strain abp1, hits give low values 1.01 | locus YDL005C, strain med2, hits give low values 1.01 | locus YDL035C, strain GPR1, hits give low values 1 | locus YDL040C, strain nat1, hits give low values 0.992 | locus YDL074C, strain BRE1, hits give low values 1.01 | locus YDL101C, strain DUN1, hits give low values 1.01 | locus YDL134C, strain PPH21, hits give low values 1 | locus YDL185W, strain tfp1, hits give low values 1.01 | locus YDL192W, strain arf1, hits give low values 1.01 | locus YDR001C, strain nth1, hits give low values 1 | locus YDR069C, strain doa4, hits give low values 0.978 | locus YDR101C, strain arx1, hits give low values 1.03 | locus YDR137W, strain rgp1, hits give low values 1.03 | locus YDR159W, strain sac3, hits give low values 0.976 | locus YDR162C, strain NBP2, hits give low values 1 | locus YDR195W, strain ref2 0.981 | locus YDR297W, strain sur2, hits give low values 1.01 | locus YDR318W, strain mcm21, hits give low values 1.02 | locus YDR334W, strain swr1, hits give low values 1.01 | locus YDR335W, strain msn5, hits give low values 0.999 | locus YDR363W, strain ESC2, hits give low values 1.04 | locus YDR388W, hits give low values 1.01 | locus YDR392W, strain spt3, hits give low values 0.862 | locus YDR502C, strain sam2, hits give low values 1.01 | locus YEL003W, strain gim4, hits give low values 0.995 | locus YEL037C, strain rad23, hits give low values 0.999 | locus YEL061C, strain CIN8 (second series), hits give low values 1 | locus YEL061C, strain CIN8, hits give low values 1 | locus YER002W, strain NOP16, hits give low values 1.01 | locus YER015W, strain faa2, hits give low values 1 | locus YER016W, strain bim1, hits give low values 0.989 | locus YER110C, hits give low values 1.02 | locus YER111C, strain swi4, hits give low values 1 | locus YER155C, strain BEM2 (second series), hits give low values 0.913 | locus YER155C, strain BEM2, hits give low values 1 | locus YER167W, strain BCK2, hits give low values 1 | locus YFR010W, strain ubp6, hits give low values 1.01 | locus YGL078C, strain dbp3, hits give low values 1.01 | locus YGL086W, strain mad1, hits give low values 1.01 | locus YGL167C, strain pmr1, hits give low values 1.01 | locus YGL173C, strain kem1, hits give low values 1 | locus YGL227W, strain vid30, hits give low values 1.01 | locus YGL240W, strain doc1, hits give low values 0.978 | locus YGL248W, strain PDE1, hits give low values 1.01 | locus YGL253W, strain hxk2, hits give low values 0.982 | locus YGR078C, strain PAC10, hits give low values 1 and 1.01 | locus YGR135W, strain pre9, hits give low values 0.998 | locus YGR252W, strain gcn5, hits give low values 0.953 | locus YHR013C, strain ard1, hits give low values 0.988 | locus YHR027C, strain rpn1, hits give low values 1.01 | locus YHR030C, strain SLT2, hits give low values 1 and 1.01 | locus YHR079C, strain IRE1 (second series), hits give low values 1.01 | locus YHR079C, strain IRE1, hits give low values 1.01 | locus YHR094C, strain hxt1, hits give low values 1.01 | locus YHR129C, strain ARP1, hits give low values 0.992 | locus YHR142W, strain chs7, hits give low values 1 | locus YHR200W, strain rpn10, hits give low values 1.01 | locus YIL066C, strain RNR3, hits give low values 1.01 | locus YIL073C, strain SPO22, hits give low values 1.01 | locus YIL125W, strain kgd1, hits give low values 1.01 | locus YIR030C, strain dcg1, hits give low values 1.01 | locus YJL092W, strain hpr5, hits give low values 1 | locus YJL095W, strain BCK1 (second series), hits give low values 1.01 | locus YJL095W, strain BCK1, hits give low values 0.974 and 1.03 | locus YJL115W, strain asf1, hits give low values 1.01 | locus YJL129C, strain trk1, hits give low values 0.997 | locus YJL134W, strain LCB3, hits give low values 1 | locus YJL154C, strain vps35, hits give low values 1 | locus YJL164C, strain tpk1, hits give low values 1.02 | locus YJL166W, strain qcr8, hits give low values 1.02 | locus YJL168C, strain set2, hits give low values 1.01 | locus YJL187C, strain SWE1 (second series), hits give low values 1.01 | locus YJL187C, strain SWE1, hits give low values 1.01 | locus YJR043C, strain POL32, hits give low values 1.01 | locus YJR066W, strain TOR1, hits give low values 0.939
